Screening data: PubChem BioAssay, National Center for Advancing Translational Sciences (NCATS)
Rows were chosen to be rich in hits. Some 0.81% of all compounds tested hit in one or more screens of this group.
TRPML1 inh = blocks the human TRPML1 channel | TRPML1-inducible cells, Ca2+ dye fluorescence, FDSS; hits give low values; inhibition of EC80 agonist-evoked calcium signal | AID 624415 | Q9GZU1 | activity change, negative = inhibition, % (test concentration not listed) | actives 0.02% (n = 390,000); in the data active means activity change below about -50%; inconclusive means between about -30% and that limit;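 further: stimulus is agonist 54-4 at its EC80 concentration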
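Tet-induced TRPML1-DL cells loaded with Ca8 no-wash calcium dye were read kinetically on FDSS. Compound addition was followed by EC80 agonist 54-4 (4 uM final); inhibition was read over 110 s.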
TRHR agonist = agonists of human TRH receptor. activation, % at 2 µM. TRHR cells, calcium flux fluo-8, FDSS agonist mode. actives 0.18% (n = 360,000). AID 493084; in the data active means activation above about 30%
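TRHR-expressing cells, plated overnight in medium with 10% serum, were loaded with fluo-8 calcium dye at room temperature. After a 10 s baseline, library compound was pin-added and calcium release was recorded kinetically (ex 480/em 530) as agonist response.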
TSG101-PTAP inh = blocks PTAP/TSG101 interaction to inhibit HIV-1 budding; Fluorescence polarization, FITC-PTAP peptide / Tsg101 binding; Potency, µM (highest dose often 115 µM), usual class: inhibitors; 340,000 tested, under 10 active; active means well fitted inhibition curve with a large enough effect in the main read-out, with a control signal flat, not every such curve was filed as active; inconclusive means small, poorly fitted or top-dose-only effect, or effect the other way, or a change in a side signal; inactive means no such curve, though single readings can be large or run the other way
Target sequence (Q99816 whole entry, looked up): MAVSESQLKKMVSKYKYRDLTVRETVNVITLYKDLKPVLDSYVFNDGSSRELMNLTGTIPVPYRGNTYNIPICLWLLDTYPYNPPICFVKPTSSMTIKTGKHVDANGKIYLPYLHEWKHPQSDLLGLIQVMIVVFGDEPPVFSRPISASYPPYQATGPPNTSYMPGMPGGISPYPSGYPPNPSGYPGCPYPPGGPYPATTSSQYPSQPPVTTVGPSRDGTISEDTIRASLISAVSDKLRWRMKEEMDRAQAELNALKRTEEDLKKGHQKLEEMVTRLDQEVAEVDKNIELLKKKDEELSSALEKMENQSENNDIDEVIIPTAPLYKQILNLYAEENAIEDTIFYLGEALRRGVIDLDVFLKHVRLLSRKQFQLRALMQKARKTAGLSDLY
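FP read-out: FITC-PTAP peptide, 50 nM final, binding Tsg101 binding domain, 10 uM final; 20 min, r.t.; 10 mM HEPES pH 7.5, 0.15 M NaCl, 0.01% Tween 20, 3 mM EDTA, 0.1 mM TCEP.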
TRHR PAM = TRH receptor (human) allosteric enhancement. P34981. TRHR cells, fluo-8 calcium fluorescence, EC20 TRH enhancement. enhancement, % at 2 µM. actives 0.66% (n = 360,000); in the data active means enhancement above about 30%
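TRHR-expressing cells loaded with fluo-8 calcium dye were read kinetically (ex 480/em 530) during compound addition, then stimulated with an EC20 of TRH (10 nM final). Enhancement of the Gq-mediated intracellular calcium response was scored.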
TRPML1 agonist = agonists of human TRPML1 channel; TRPML1-expressing cells, Ca2+ dye fluorescence, FDSS; activation, % (concentration not given with the values); actives 0.12% (n = 410,000); AID 624414; in the data active means activation above about 50%; inconclusive means mostly about 30% to 49%
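Calcium fluorescence on an FDSS kinetic reader gave the read-out. Tet-induced TRPML1-DL cells were plated overnight, dye-loaded (Ca8 with quencher, 45-90 min, room temperature, dark), then read 110 s after compound addition, and again 110 s after 4uM final 54-4 (EC80).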
Large screens that a line does not name were inactive.

O=C(Nc1c(Cl)cc([N+](=O)[O-])cc1Cl)c1cc(Cl)ccc1O	none (no result: TRPML1 inh, TRHR agonist, TSG101-PTAP inh, TRHR PAM)
CCCCn1c(=O)c(CCC(=O)OCC(=O)NC(=O)NCCC(C)C)nc2ccccc21	TRHR PAM 30.2
COc1cccc(NC(=O)CCC(=O)Nc2cccc(OC)c2)c1	none
CC(C)Sc1nc2c(c(=O)[nH]1)C(c1cccs1)C1=C(CC(C)(C)CC1=O)N2 (configuration not stated)	TRHR PAM 33.0
COc1ccccc1C1NC(=O)NC(C)=C1C(=O)OCc1ccccc1 (configuration not stated)	none
CN(C)C(=O)COc1ccccc1C(=O)OCC(=O)Nc1ccc(Oc2ccc(Br)cc2)cc1	none (no result: TRPML1 inh, TRHR agonist, TSG101-PTAP inh, TRHR PAM)
CCN(CC)c1ccc(/C=C(\C#N)c2nc(-c3cccs3)c(NC(C)=O)s2)cc1	TRHR agonist 63.5 (no result: TRPML1 inh, TSG101-PTAP inh, TRPML1 agonist)
O=C(CCCN1C(=O)c2ccccc2C1=O)N1CCOCC1	TRHR PAM 33.3
C=CCN1CC(C(=O)N2CCC(Cc3ccc(Cl)cc3)(C(=O)OCC)CC2)CC1=O (configuration not stated)	TRHR PAM 30
Cc1cc(C)n(-c2nc3ccccc3nc2N2CCN(C(=O)c3ccc(Cl)cc3)CC2)n1	TRHR PAM 30.3
COc1ccc(C(=O)NCCc2csc(-c3ccc(Cl)cc3)n2)c(OC)c1	TRHR PAM 36.4 (no result: TSG101-PTAP inh)
COc1ccc(OC)c(/C=C/c2cc3ccccc3cn2)c1	none (no result: TRPML1 inh, TRHR agonist, TSG101-PTAP inh, TRHR PAM)
Cc1nnc(SCCn2c(N3CCN(C)CC3)nc3c2c(=O)[nH]c(=O)n3C)s1	TRHR PAM 40.7
CCOc1ccc(NC(=O)/C(C#N)=C/c2ccc(N3CCCC3)c(C)c2)cc1	TRHR agonist 32, TSG101-PTAP inh inconclusive
Cc1cc(C)n2c(SCC(C)C)nnc2n1	TRHR PAM 33.2
O=S(=O)(c1ccc2c(c1)OCCO2)N1CCN(S(=O)(=O)c2cccc[n+]2[O-])CC1	none (no result: TRPML1 inh, TSG101-PTAP inh, TRPML1 agonist)
N#Cc1ncc(Br)cn1	none (no result: TRPML1 inh, TRHR agonist, TSG101-PTAP inh, TRHR PAM)
CC(C)(C)n1ncc2c(=O)n(Cc3cccc(C(F)(F)F)c3Cl)cnc21	none (no result: TRHR agonist, TSG101-PTAP inh, TRHR PAM)
CC1(C)OC(=O)C(=CNNc2c(Cl)cc(Cl)cc2Cl)C(=O)O1	TRHR PAM 31
Cc1ccc(C(=O)Nc2ccc(C(=O)N/N=C/c3cccnc3)cc2)cc1	none
Cc1ccc(Cl)cc1NC(=O)Nc1cn(CC(C)C)c(=O)c2ccccc12	TRPML1 agonist 57.1 (no result: TSG101-PTAP inh)
CC1=C(c2ccc(C)c(C)c2)S(=O)(=O)N=C1N1CCC(C(=O)NCc2ccc(C)o2)CC1	TRHR PAM 30.5 (no result: TSG101-PTAP inh)
CCOC(=O)C1(Cc2ccc(Cl)cc2)CCN(C(=O)C2CCCO2)CC1 (configuration not stated)	none
COc1ccc(-c2cn3nc(N4CCCC(C(=O)NCc5ccccc5Cl)C4)sc3n2)cc1 (configuration not stated)	none (no result: TSG101-PTAP inh)
Cc1cc(C)nc(NN2C(=O)/C(=C/c3ccccc3)SC2=S)n1	none
COc1cccc(-c2nc(CS(=O)(=O)CC(=O)Nc3ccc(F)cc3F)c(C)o2)c1	TRHR PAM 30
CN1CCN(C(=O)Nc2ccccc2)CC1	none
Cc1cc(C)n(C(=O)CNC(=O)c2cccs2)n1	TRHR PAM 37.2
CC1(C)C2([N+](=O)[O-])CN(CCO)CC1([N+](=O)[O-])CN(CCO)C2	none
CCOc1ccc(NC(=O)CCC(=O)NNS(=O)(=O)c2ccccc2[N+](=O)[O-])cc1	TRHR agonist 102.1
CCOC(=O)CC1C(=O)NCCN1Cc1cccc(OC)c1 (configuration not stated)	TRHR PAM 35.8
O=C1C2C3C=CC(C3)C2C(=O)N1CCCCCCN1C(=O)C2C3C=CC(C3)C2C1=O (configuration not stated)	TRHR PAM 32.0
CC(=O)c1c(C)[nH]c(C(=O)COC(=O)Cc2ccccc2F)c1C	none (no result: TRHR agonist, TRHR PAM)
Cc1cccc(-c2nc(CN3CCN(Cc4cccc(F)c4)CC3)c(C)o2)c1	TRHR PAM 31.4
CC(C)(C)n1ncc2c(=O)n(Cc3cccc(F)c3)cnc21	none (no result: TRHR agonist, TSG101-PTAP inh, TRHR PAM)
CC(=O)Nc1ccc(NC(=O)c2ccc(-c3ccccc3Cl)o2)cc1	TRHR PAM 33.1
COCCN1C(=O)/C(=C/c2ccc(N3CCCC3)cc2C)SC1=S	TRHR agonist 53, TSG101-PTAP inh inconclusive
CCOc1ccc(/C=C/c2ccc3ccccc3[n+]2C)cc1OCC	none (no result: TRPML1 inh, TRHR agonist, TSG101-PTAP inh, TRHR PAM)
COc1ccc(CC(=O)OCC(=O)NC(=O)NC2CCCCC2)cc1	TRHR PAM 39
O=Cc1cccc(C=O)c1	none (no result: TRPML1 inh, TRHR agonist, TSG101-PTAP inh, TRHR PAM)
COc1cc2nc(N3CCCCC3)nc(NC(C)C)c2cc1OC	none (no result: TRPML1 inh, TRHR agonist, TSG101-PTAP inh, TRHR PAM)
CCC(C)(C)NC(=O)C(c1ccncc1)N(Cc1cccs1)C(=O)Cn1nnc2ccccc21 (configuration not stated)	none
OC(CBr)C[n+]1cc(Br)cc2ccccc21 (configuration not stated)	none (no result: TRPML1 inh, TRHR agonist, TSG101-PTAP inh, TRHR PAM)
CCc1ccc(N(CC(=O)NC2CCCC2)C(=O)CCC(=O)Nc2ccccn2)cc1	TRHR PAM 31
CCCCCCn1c(=O)[nH]c2nc3cc(N)ccc3nc2c1=O	TRHR agonist 129.6, TSG101-PTAP inh inconclusive, TRHR PAM 30.6, TRPML1 agonist 50.8
CN(C)c1ccc(/C=C2\C=Cc3ccccc32)c(Cl)c1	none (no result: TRPML1 inh, TRHR agonist, TSG101-PTAP inh, TRHR PAM)
Cc1ccc(N2C(=O)c3cccc4c(N)ccc(c34)C2=O)c2cccnc12	TRHR agonist 158.0, TSG101-PTAP inh inconclusive, TRPML1 agonist 90.4
O=C(Nc1ccc(OC(F)F)cc1)c1nc(S(=O)(=O)Cc2ccccc2F)ncc1Cl	none (no result: TRPML1 inh, TRHR agonist, TSG101-PTAP inh, TRHR PAM)
CCCCCCc1cc2cc(-c3nnc(-c4ccccc4O)o3)c(=O)oc2cc1O	TRHR agonist 147, TSG101-PTAP inh inconclusive, TRHR PAM 51, TRPML1 agonist inconclusive
Cc1cccc(OCC(=O)Nc2ccc(-c3nc4ccccc4o3)cc2)c1C	TRHR PAM 31 (no result: TSG101-PTAP inh)
CN1CCN(c2nc3nonc3nc2N2CCN(C)CC2)CC1	TRHR PAM 32
COc1ccc2nc(NC(=O)CSc3ccccc3)sc2c1	TRHR PAM 32.1
C=C[C@@H]1c2cc(C)ccc2N(S(=O)(=O)c2ccc(C)cc2)[C@H](c2ccc(C(=O)OC)cc2)C1(C#N)C#N	none (no result: TRPML1 inh, TRHR agonist, TSG101-PTAP inh, TRHR PAM)
c1coc(CNc2ncnc3c2nc2n3CCCC2)c1	none (no result: TRPML1 inh, TRHR agonist, TSG101-PTAP inh, TRHR PAM)
